Test results: publication PMC7862700, “An all-to-all approach to the identification of sequence-specific readers for epigenetic DNA modifications on cytosine”

Columns and labels:
Test in all cases: DAPPL (digital affinity profiling via proximity ligation, sequencing); 10 mM Tris-HCl pH 7.5, 50 mM NaCl, 1 mM DTT, 4% glycerol, room temperature, 30 min; GST-TFs on glutathione beads, 16-mer random dsDNA library, 0.1% formaldehyde crosslink after washing; high values mean tight binding
Settings in all cases: protein: recombinant; tags: N-terminal GST; dsDNA, one strand shown
FLI1 = biological target: T1, FLI1 (Homo sapiens, UniProt Q01543 1-452)
T1 sequence: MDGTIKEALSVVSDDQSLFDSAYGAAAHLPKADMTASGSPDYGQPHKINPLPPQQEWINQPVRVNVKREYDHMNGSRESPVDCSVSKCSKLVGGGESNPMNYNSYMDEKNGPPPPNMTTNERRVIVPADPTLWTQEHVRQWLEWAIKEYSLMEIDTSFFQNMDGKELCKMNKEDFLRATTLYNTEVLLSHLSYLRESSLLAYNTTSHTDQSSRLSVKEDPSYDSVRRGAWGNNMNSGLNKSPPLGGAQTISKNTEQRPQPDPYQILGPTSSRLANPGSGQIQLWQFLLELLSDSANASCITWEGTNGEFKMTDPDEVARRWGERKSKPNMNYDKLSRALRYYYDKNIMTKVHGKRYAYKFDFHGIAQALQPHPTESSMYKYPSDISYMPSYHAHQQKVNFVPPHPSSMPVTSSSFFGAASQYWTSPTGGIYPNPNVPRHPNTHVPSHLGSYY
Outline: (§1)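 Beads coated with glutathione captured GST-fused human transcription factors that had been expressed in yeast, and the factors were then given DNA barcodes and pooled with a tag-only sample. The pools were incubated with 200 nmole of a random double-stranded 16-mer DNA library in Tris/NaCl/DTT/glycerol buffer for 30 min at room temperature, washed, crosslinked with 0.1% formaldehyde and proximity-ligated with BsaI/T4 ligase at 37 °C for 1 h. PCR amplification and Illumina NextSeq500 sequencing came last. Binding signal is each hexamer's read frequency for a factor divided by its frequency for the tag-only sample.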

ELK1 = biological target: T2, ELK1 (Homo sapiens, UniProt P19419 1-428)
T2 sequence: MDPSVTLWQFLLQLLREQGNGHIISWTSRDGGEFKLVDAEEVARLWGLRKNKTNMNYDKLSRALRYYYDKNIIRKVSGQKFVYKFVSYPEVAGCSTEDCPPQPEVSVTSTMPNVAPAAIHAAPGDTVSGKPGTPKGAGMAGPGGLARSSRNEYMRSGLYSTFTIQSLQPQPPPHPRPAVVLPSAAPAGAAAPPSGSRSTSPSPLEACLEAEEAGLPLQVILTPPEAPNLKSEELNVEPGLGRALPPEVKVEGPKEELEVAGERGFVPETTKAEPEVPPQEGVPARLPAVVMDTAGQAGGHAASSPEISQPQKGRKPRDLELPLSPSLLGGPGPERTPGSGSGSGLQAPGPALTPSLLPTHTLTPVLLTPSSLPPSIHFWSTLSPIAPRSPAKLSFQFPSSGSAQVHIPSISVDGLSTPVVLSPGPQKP
Outline: as §1

GABPA = biological target: T3, GABPA (Homo sapiens, UniProt Q06546 1-454)
T3 sequence: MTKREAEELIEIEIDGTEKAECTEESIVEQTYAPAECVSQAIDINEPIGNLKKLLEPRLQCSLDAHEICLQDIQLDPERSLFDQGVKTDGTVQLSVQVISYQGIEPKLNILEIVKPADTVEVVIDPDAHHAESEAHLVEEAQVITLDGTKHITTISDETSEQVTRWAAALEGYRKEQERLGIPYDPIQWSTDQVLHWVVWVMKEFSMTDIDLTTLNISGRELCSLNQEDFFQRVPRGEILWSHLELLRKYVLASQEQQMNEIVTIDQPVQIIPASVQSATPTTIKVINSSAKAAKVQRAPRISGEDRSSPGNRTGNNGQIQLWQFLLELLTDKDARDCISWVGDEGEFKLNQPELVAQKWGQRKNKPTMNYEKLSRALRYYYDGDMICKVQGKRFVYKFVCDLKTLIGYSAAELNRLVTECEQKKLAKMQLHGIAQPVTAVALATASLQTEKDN
Outline: as §1

ERG = biological target: T4, ERG (Homo sapiens, UniProt P11308 1-479)
T4 sequence: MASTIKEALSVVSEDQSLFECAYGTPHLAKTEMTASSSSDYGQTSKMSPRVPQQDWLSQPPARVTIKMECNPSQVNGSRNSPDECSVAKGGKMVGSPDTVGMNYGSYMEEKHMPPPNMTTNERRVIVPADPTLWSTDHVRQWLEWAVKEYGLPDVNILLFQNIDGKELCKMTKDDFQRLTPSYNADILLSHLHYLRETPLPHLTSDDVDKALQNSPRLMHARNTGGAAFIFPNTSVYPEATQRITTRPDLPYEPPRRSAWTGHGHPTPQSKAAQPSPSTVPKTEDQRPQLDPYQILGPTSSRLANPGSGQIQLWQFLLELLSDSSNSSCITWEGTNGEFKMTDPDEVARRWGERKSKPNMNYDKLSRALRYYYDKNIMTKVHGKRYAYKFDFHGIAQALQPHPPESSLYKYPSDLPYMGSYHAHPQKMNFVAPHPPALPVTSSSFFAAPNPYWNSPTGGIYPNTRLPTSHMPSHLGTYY
Outline: as §1

ELF1 = ELF1 (Homo sapiens, UniProt P32519 1-619)
Outline: as §1

EHF = biological target: T5, EHF (Homo sapiens, UniProt Q9NZC4 1-300)
T5 sequence: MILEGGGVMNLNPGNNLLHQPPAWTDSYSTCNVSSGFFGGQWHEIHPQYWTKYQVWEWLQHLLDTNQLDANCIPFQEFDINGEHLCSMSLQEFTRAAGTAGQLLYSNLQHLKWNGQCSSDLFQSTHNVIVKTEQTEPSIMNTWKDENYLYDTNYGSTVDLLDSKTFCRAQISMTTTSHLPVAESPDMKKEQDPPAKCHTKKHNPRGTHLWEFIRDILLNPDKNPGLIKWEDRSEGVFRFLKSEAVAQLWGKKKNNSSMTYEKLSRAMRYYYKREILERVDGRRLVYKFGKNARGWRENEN
Outline: as §1

SPI1 = SPI1 (Homo sapiens, UniProt P17947 1-270)
Outline: as §1

SPIB = SPIB (Homo sapiens, UniProt Q01892 1-262)
Outline: as §1

ELK3 = biological target: T6, ELK3 (Homo sapiens, UniProt P41970 1-407)
T6 sequence: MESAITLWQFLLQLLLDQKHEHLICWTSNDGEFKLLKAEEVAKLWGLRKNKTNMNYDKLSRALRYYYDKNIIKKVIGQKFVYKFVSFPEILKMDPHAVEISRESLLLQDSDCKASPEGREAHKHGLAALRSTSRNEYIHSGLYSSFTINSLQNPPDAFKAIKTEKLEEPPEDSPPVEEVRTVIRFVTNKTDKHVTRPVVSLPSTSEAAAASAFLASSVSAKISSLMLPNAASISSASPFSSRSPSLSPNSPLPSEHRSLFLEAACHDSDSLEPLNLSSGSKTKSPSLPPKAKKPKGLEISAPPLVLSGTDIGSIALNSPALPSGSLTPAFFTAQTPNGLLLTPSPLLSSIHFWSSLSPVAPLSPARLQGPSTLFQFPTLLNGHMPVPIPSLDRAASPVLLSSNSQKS
Outline: as §1

Sequence of ELF1 (P32519 whole entry): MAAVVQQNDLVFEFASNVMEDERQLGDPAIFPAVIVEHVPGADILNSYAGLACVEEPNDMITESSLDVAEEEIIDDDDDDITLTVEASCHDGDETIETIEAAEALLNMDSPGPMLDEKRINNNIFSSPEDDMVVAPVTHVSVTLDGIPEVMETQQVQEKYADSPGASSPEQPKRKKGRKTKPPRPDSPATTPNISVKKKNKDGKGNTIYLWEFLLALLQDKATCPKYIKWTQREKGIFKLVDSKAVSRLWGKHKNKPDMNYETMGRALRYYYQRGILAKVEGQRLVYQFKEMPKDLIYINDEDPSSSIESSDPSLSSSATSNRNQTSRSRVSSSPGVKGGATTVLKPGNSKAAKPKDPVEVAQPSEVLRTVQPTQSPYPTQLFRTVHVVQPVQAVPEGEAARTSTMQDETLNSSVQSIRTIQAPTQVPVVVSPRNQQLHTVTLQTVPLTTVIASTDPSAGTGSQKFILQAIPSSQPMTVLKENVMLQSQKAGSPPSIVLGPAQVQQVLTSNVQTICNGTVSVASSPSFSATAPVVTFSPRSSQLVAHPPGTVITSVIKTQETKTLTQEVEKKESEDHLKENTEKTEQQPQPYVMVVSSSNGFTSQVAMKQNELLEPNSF
Sequence of SPIB (Q01892 whole entry): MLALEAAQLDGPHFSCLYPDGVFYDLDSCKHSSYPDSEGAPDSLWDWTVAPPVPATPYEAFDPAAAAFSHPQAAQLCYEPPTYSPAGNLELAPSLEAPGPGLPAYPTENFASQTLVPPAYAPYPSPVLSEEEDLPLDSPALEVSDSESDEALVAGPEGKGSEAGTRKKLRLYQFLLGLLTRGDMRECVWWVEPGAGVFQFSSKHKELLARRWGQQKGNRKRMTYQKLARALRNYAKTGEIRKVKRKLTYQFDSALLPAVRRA

ATTGCC
binding signal (FLI1): 1.28 fold enrichment (6-mer frequency, TF over GST control) | binding signal (ELK1): 1.27 fold enrichment (6-mer frequency, TF over GST control) | binding signal (GABPA): 1.28 fold enrichment (6-mer frequency, TF over GST control) | binding signal (ERG): 1.14 fold enrichment (6-mer frequency, TF over GST control) | binding signal (ELF1): 1.21 fold enrichment (6-mer frequency, TF over GST control) | binding signal (EHF): 1.24 fold enrichment (6-mer frequency, TF over GST control) | binding signal (SPI1): 1.15 fold enrichment (6-mer frequency, TF over GST control) | binding signal (SPIB): 1.26 fold enrichment (6-mer frequency, TF over GST control) | binding signal (ELK3): 1.15 fold enrichment (6-mer frequency, TF over GST control)
